Records with an inconclusive call do not appear. Activity calls are given as the source filed them. Calls come from the whole dose curve; as a rule, active = well fitted curve in the direction sought with a large enough effect in the signal ratio (not every such curve was filed as active); inconclusive = small, poorly fitted or top-dose-only effect, or effect the other way, or a change in a side signal; inactive = no such curve, though single readings can be large or run the other way; the % refers to the signal ratio.
The compounds below were run against Tyrosine-protein phosphatase non-receptor type substrate 1 (Homo sapiens) + Leukocyte surface antigen CD47 (Homo sapiens) (UniProt P78324+Q08722) (assay: CD47-SIRPalpha protein protein interaction - HTRF assay qHTS validation (AID 1347058)). Settings: TR-FRET HTRF CD47-His / biotin-SIRPalpha binding, ratio 665/615; series mostly up to 38.3 µM.
Tyrosine-protein phosphatase non-receptor type substrate 1 (Homo sapiens) + Leukocyte surface antigen CD47 (Homo sapiens), sequence (P78324 whole entry, looked up, the tested form may be a part): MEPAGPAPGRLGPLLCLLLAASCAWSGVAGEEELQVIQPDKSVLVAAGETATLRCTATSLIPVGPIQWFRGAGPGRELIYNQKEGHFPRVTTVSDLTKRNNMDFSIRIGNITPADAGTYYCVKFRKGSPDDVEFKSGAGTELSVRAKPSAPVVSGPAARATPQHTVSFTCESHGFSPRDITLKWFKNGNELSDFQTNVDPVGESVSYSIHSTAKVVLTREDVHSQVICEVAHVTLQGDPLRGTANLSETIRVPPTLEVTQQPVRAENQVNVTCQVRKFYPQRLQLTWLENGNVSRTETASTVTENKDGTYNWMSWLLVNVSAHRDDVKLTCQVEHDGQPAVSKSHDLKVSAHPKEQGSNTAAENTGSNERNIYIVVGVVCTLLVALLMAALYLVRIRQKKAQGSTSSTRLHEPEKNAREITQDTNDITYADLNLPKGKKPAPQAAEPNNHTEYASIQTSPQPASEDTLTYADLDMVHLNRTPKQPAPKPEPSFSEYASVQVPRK
Tyrosine-protein phosphatase non-receptor type substrate 1 (Homo sapiens) + Leukocyte surface antigen CD47 (Homo sapiens), sequence (Q08722 whole entry, looked up, the tested form may be a part): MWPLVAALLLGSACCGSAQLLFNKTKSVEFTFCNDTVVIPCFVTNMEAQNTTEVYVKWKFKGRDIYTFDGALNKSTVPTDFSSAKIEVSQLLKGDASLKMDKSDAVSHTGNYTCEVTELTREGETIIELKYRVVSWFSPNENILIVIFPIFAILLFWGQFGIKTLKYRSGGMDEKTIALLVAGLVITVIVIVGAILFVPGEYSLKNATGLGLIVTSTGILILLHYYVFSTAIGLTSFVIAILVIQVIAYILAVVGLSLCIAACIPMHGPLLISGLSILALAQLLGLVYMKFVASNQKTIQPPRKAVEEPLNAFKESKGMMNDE
Summary of the method: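 TR-FRET read (Ch1/Ch2 ratio) of soluble extracellular CD47 and Avi-biotinylated SIRPalpha domains in PBS pH 7.4 with 0.05% IGEPAL; 7-point compound titration. Sequential 30 min room-temperature steps; non-biotinylated SIRPalpha as control inhibitor.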
In the case of Cc1cc(NC(=O)Nc2ccc3c(ccn3C)c2)sn1, the outcome is reported as “inactive”.
In the case of COc1ccc2c(c1)CCC1C2CC[C@@]2(C)C1CC[C@@H]2NCCCCCCN1C(=O)CCC1=O (stereo partly drawn), the outcome is reported as “inactive”.
In the case of C[N+](C)(C)CCOP(=O)(O)OP(=O)([O-])OC[C@H]1O[C@@H](n2ccc(N)nc2=O)[C@H](O)[C@@H]1O, the outcome is reported as “inactive”.
With CCN(CC)c1ncnc2c1ncn2[C@@H]1O[C@H](COP(=O)(O)OP(=O)(O)C(Br)(Br)P(=O)(O)O)[C@@H](O)[C@H]1O the outcome was “inactive”.
For CC(C)CC(NP(=O)(O)O[C@@H]1O[C@@H](C)[C@H](O)[C@@H](O)[C@H]1O)C(=O)NC(Cc1c[nH]c2ccccc12)C(=O)O (stereo partly drawn), the outcome was “inactive”.
In the case of C=CC(C)=C[C@@]1(C)SC(=O)C(C)=C1O, the outcome is reported as “inactive”.
With CNC(=O)[C@H]1O[C@@H](n2cnc3c(NCc4cccc(I)c4)ncnc32)[C@H](O)[C@@H]1O the outcome was “inactive”.
CCCCCCCC/C=C\CCCCCCCC(=O)NCCO was tested, and the outcome was “inactive”.
For COC(=O)c1c(C)[nH]c(C)c1C(=O)c1ccccc1Cc1ccccc1, the outcome was “inactive”.
With NCCCCCCCCCCN the outcome was “inactive”.
CC(C)(C=O)Cc1cc(C(C)(C)C)c(O)c(C(C)(C)C)c1 was tested, and the outcome was “inactive”.
For COc1cccc(C(=O)NCCN2CCN(c3ccc(Cl)cc3)CC2)c1, the outcome was “inactive”.
For NC(=O)C1=CN(C2OC(COP(=O)(O)OP(=O)(O)OC[C@H]3O[C@@H](n4cnc5c(N)ncnc54)[C@H](OP(=O)(O)O)[C@@H]3O)C(O)C2O)C=CC1 (stereo partly drawn), the outcome was “inactive”.
In the case of COc1cc(SC)ccc1C(=O)N1CCC(Cc2ccccc2)CC1, the outcome is reported as “inactive”.
In the case of CC1CN(S(=O)(=O)c2cccc3cnccc23)CCN1 (stereo not drawn), the outcome is reported as “inactive”.
In the case of C[C@@H](CN1CCC(Cc2ccccc2)CC1)[C@@H](O)c1ccc(O)cc1, the outcome is reported as “inactive”.
CC1(C)CCC=[N+]1[O-] was tested, and the outcome was “inactive”.
In the case of OC[C@H]1O[C@@H](n2cnc3c(NC4CCCC4)ncnc32)[C@H](O)[C@@H]1O, the outcome is reported as “inactive”.
With COc1cc(C(O)CO)ccc1OS(=O)(=O)O (stereo not drawn) the outcome was “inactive”.
In the case of CC(=O)N[C@H](C(=O)O)C(C)(C)SN=O, the outcome is reported as “inactive”.
In the case of CCCCC#Cc1nc(NC)c2ncn([C@@H]3O[C@H](CO)[C@@H](O)[C@H]3O)c2n1, the outcome is reported as “inactive”.
OC[C@H]1O[C@@H](n2cnc3c(NC4CCCCC4)ncnc32)[C@H](O)[C@@H]1O was tested, and the outcome was “inactive”.
NCCCS(=O)(=O)O was tested, and the outcome was “inactive”.

Source: PubChem BioAssay (NCATS)
